Results as given in PubChem BioAssay (NCATS).
Where “and” joins values, the source holds several entries; their conditions need not be identical. Equal entries are not always repeated. Inconclusive results are not listed. Calls of active or inactive are those of the source. Unless noted, calls follow the shape of the dose curve; as a rule, active = well fitted curve in the direction sought with a large enough effect; inconclusive = small, poorly fitted or top-dose-only effect, or another doubt; inactive = no such curve, though single readings can be large; an effect the other way counts as inactive or inconclusive.

Key:
[1] = qHTS assay for small molecule disruptors of the mitochondrial membrane potential - 5 hr assay (AID 651755; calls by dose curve; also: % is scaled to controls: 0 for no effect and ±100 for the full control effect; nearly all actives have a fitted effect of over 40% in size)
In short: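 Read-out: ratiometric Mito-MPS fluorescence, green monomer (ex 490/em 535) vs red mitochondrial aggregate (ex 540/em 590). HepG2 cells treated 5 hr at 37C before 30 min dye loading.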

[2] = target: Tumor necrosis factor (Homo sapiens) (UniProt P01375); experiment: qHTS assay to identify small molecules that stimulate Tumor Necrosis Factor-alpha (TNF-alpha) secretion (AID 651757; active = well fitted curve in the direction sought with a large enough effect in the signal ratio; the % refers to the signal ratio; also: 0% is about no effect)
In short: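 THP-1 cells, 3000/well; compound 17 hrs, 37 C; add cryptate/XL665 anti-TNF-alpha antibody pair; 3 hr RT; TR-FRET (HTRF) read of secreted TNF-alpha. Quantitative HTS format.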

[3] = qHTS assay for environmental chemicals that activate the Aryl hydrocarbon Receptor (AhR) signaling pathway (AID 651777); conditions: 1A2-DRE human hepatoma cells, luciferase, 24 h; activation: stronger effect = higher value; also: % of control where 0% means no effect; nearly all actives have a fitted effect of over 15% in size
In short: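 Measured luciferase activity, read 30 min after One-Glo addition at room temperature, from human hepatoma cells bearing a dioxin response element–CYP1A2 promoter reporter and exposed to compound for 24 hr at 37 C.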

[4] = target: Nuclear receptor ROR-gamma (Homo sapiens) (UniProt P51449); experiment: qHTS assay for small molecule antagonists of the retinoid-related orphan receptor gamma (ROR-gamma) signaling pathway (AID 651802);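 also: CHO cells with doxycycline-induced ROR-gamma expression; luciferase reporter luminescence driven by ROR response element; series mostly up to about 92 µM; % is scaled to controls: 0 for no effect and ±100 for the full control effect; nearly all actives have a fitted effect of over 60% in size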
In short: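 Luciferase read-out: ONE-Glo luminescence after 30 min at room temperature, following 16hr doxycycline induction at 37C, 5% CO2 of CHO cells with TET-inducible ROR and RORE-LUC reporter; decreased luminescence = reduced reporter activity.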

[5] = qHTS assay for small molecule agonists of the antioxidant response element (ARE) signaling pathway measured by Nrf2-dependant transcriptional activity (AID 720636; active = well fitted curve in the direction sought with a large enough effect in the repeat runs; an effect the other way counts as inactive or inconclusive;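 also: HepG2 cells with an ARE-driven luciferase reporter; % of control where 0% means no effect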)
In short: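 In HepG2 cells engineered with an Nrf2-responsive luciferase gene, ARE induction was quantified as luminescence after 16 hr compound treatment at 37 C.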

[6] = qHTS assay for small molecule agonists of the antioxidant response element (ARE) signaling pathway measured by Nrf2-dependant transcriptional activity - cell viability counter screen (AID 720653; active = well fitted curve in the direction sought with a large enough effect in the repeat runs; an effect the other way counts as inactive or inconclusive; also: % is scaled to controls: 0 for no effect and ±100 for the full control effect); conditions: ARE-bla HepG2 viability, CellTiter-Glo ATP luminescence, 16 h; stronger effect = lower value
In short: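 ARE-bla HepG2 cells treated with compounds for 16 h at 37C; this counter screen measures viability as intracellular ATP by CellTiter-Glo luminescence after 30 min at room temperature.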

[7] = qHTS assay for cell viability of HEK293 cells (AID 743288); conditions: ATP luminescence (CellTiter-Glo), 18 h, stronger effect = lower value; also: % is scaled to controls: 0 for no effect and ±100 for the full control effect; nearly all actives have a fitted effect of over 50% in size
In short: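 Viable-cell counts were inferred from luciferase-based ATP content in HEK293 cells seeded at 2,000/well, pre-incubated ≥5 h, then dosed with DMSO-solubilised compounds for 18 h at 37 C.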

[8] = qHTS assay for cell viability of the p53RE-bla HCT-116 cell line (AID 743292); also: % is scaled to controls: 0 for no effect and ±100 for the full control effect; nearly all actives have a fitted effect of over 55% in size
In short: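 Intracellular ATP of p53RE-bla HCT-116 cells measured by luciferase luminescence following 16 h compound incubation at 37 C; DMSO-only wells served as vehicle controls.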

[9] = target: Nuclear receptor subfamily 1 group I member 2 (Rattus norvegicus) (UniProt Q9R1A7); experiment: qHTS assay for small molecule activators of the rat pregnane X receptor (rPXR) signaling pathway (AID 651751; call rule not given here; also: 0% is about no effect); conditions: rPXR reporter cells, luciferase (One-Glo), 24 h
[10] = qHTS assay for small molecule activators of the human pregnane X receptor (PXR) signaling pathway (AID 720659; call rule not given here; also: 0% is about no effect)
[11] = target: Peroxisome proliferator-activated receptor alpha (Homo sapiens) (UniProt Q07869); experiment: qHTS assay for small molecule agonists of the peroxisome proliferator-activated receptor alpha (PPARalpha) signaling pathway (AID 651778); conditions: PathHunter PPARalpha complementation, chemiluminescence, 6 h; stronger effect = higher value; also: % of control where 0% means no effect
In short: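 Enzyme-fragment complementation assay in which ligand-bound PPARalpha translocates and forms an active enzyme that generates chemiluminescence. Cells were plated overnight, exposed to compound for 6 hr at 37 C, and then given detection reagent for 60 min at room temperature.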

[12] = qHTS assay for small molecule antagonists of the retinoid-related orphan receptor gamma (ROR-gamma) signaling pathway - cell viability counter screen (AID 720652; active = well fitted curve in the direction sought with a large enough effect in the repeat runs; an effect the other way counts as inactive or inconclusive;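 also: CHO reporter cells with doxycycline-induced ROR-gamma expression; series mostly up to about 92 µM; compound exposure lasted 16 hr before ATP read; % is scaled to controls: 0 for no effect and ±100 for the full control effect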)
In short: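 CHO RORE-LUC/TET-ROR line, 1,000 cells/well, 37 C 5% CO2 5 hr; cpd or DMSO + doxycycline induction, 16 hr. CellTiter-Glo, 30 min RT, luminescence = ATP content.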

[13] = qHTS assay to identify small molecules that stimulate interleukin-8 (IL-8) secretion (AID 651758; active = well fitted activation curve with a large enough effect in the signal ratio; the % refers to the signal ratio; also: 0% is about no effect)
In short: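 Compounds are added to THP-1 cells (2000 per well) and left 16 hrs at 37 C. A labeled anti-IL-8 antibody pair is then added, and IL-8 secretion is measured by time-resolved FRET after 1-3 hrs at room temperature.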

Tumor necrosis factor (Homo sapiens), sequence (P01375 whole entry, looked up): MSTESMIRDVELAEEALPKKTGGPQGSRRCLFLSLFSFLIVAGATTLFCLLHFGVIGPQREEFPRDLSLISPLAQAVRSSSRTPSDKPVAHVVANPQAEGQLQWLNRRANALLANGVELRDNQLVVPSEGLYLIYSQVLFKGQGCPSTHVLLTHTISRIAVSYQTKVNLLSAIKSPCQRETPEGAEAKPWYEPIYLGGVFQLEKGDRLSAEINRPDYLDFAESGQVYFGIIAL
Peroxisome proliferator-activated receptor alpha (Homo sapiens), sequence (Q07869 whole entry, looked up, the tested form may be a part): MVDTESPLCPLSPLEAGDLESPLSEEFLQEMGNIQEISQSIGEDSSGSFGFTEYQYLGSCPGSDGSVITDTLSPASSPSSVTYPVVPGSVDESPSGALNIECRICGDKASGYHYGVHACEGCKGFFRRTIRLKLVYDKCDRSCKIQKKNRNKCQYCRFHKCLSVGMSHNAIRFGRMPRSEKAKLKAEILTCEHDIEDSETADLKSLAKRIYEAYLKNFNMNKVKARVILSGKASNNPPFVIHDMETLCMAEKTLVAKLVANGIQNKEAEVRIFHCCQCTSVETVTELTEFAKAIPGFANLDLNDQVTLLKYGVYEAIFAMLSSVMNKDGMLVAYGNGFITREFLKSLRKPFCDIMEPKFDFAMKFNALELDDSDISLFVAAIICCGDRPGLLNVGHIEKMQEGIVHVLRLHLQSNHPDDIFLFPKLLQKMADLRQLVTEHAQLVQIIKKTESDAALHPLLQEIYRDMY
Nuclear receptor ROR-gamma (Homo sapiens), sequence (P51449 whole entry, looked up): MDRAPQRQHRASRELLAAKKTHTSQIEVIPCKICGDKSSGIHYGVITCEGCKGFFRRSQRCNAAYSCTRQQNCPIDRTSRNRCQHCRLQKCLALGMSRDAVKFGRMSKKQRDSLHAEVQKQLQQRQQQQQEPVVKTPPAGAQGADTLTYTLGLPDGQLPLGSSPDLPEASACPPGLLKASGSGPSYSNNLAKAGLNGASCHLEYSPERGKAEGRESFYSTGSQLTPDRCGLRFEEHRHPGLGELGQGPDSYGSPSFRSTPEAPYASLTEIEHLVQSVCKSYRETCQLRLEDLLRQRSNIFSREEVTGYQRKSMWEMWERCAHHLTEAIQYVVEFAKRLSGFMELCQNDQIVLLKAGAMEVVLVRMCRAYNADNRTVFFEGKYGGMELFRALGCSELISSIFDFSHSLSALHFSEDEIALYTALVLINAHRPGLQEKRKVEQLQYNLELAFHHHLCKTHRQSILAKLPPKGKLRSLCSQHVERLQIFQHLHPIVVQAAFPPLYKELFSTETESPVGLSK
Nuclear receptor subfamily 1 group I member 2 (Rattus norvegicus), sequence (Q9R1A7 whole entry, looked up): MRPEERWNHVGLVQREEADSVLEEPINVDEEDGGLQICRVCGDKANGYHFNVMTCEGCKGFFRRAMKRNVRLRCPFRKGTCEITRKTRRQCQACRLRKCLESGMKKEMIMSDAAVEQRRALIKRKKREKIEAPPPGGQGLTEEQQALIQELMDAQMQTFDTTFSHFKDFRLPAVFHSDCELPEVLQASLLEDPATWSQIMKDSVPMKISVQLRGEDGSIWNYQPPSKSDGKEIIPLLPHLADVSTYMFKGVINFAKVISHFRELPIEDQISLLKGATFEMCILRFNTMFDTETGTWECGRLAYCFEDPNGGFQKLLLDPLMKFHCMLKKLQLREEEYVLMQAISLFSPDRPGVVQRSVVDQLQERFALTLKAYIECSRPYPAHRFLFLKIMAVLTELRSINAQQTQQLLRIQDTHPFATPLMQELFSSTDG

CC(C)CO
inactive: Potency [1] | Potency [2] | activation [3] -1.47% | Potency [4] | outcome [5] | max response [6] -4.27% | max response [7] 4.23% | Potency [8] | max response [9] 1.55% | outcome [10]

CCOc1cccc(N)c1
inactive: Potency [1] | Potency [2] | activation [3] 1.67% | max response [11] 0.865% | Potency [4] | outcome [5] | Potency [12] | max response [6] -7.78% | max response [7] 5.75% | Potency [8] | max response [9] -4.44% | outcome [10]

CCc1ccccc1
inactive: Potency [1] | Potency [2] | activation [3] 3.73% | max response [11] -3.6% | Potency [4] | outcome [5] | Potency [12] | max response [6] -7.67% | max response [7] -3.72% | Potency [8] | max response [9] -0.471% | outcome [10]

CC/C(C)=N/O
inactive: Potency [1] | Potency [2] | max response [11] 1.72% | Potency [4] | outcome [5] | max response [6] -8.91% | max response [7] 6.15% | Potency [8] | max response [9] 5.17% | outcome [10]

Cc1cccc2sc(N)nc12
inactive: Potency [1] | Potency [2] | max response [11] -1.18% | Potency [4] | outcome [5] | Potency [12] | max response [6] -5.19% | max response [7] 2.69% | Potency [8] | max response [9] 7.23% | outcome [10]

CC=O
inactive: Potency [2] | activation [3] 1.11% | max response [11] -2.4% | Potency [4] | outcome [5] | Potency [12] | max response [6] 5.19% | max response [7] -3.08% | Potency [8] | max response [9] -4.58% | outcome [10]

NC(=O)c1cccc([N+](=O)[O-])c1
inactive: Potency [2] | activation [3] 0.373% | max response [11] 2.42% | Potency [4] | outcome [5] | Potency [12] | max response [6] -9.57% | max response [7] -1.82% | Potency [8] | max response [9] 6.83% | outcome [10]

O=[N+]([O-])c1cc(C(F)(F)F)ccc1Cl
inactive: Potency [1] | Potency [2] | activation [3] 1.14% | max response [11] 0.399% | Potency [4] | outcome [5] | Potency [12] | max response [6] -6.2% | max response [7] -0.584% | Potency [8] | max response [9] 0.829% | outcome [10]

Nc1cc([N+](=O)[O-])ccc1C(=O)O
inactive: Potency [1] | Potency [2] | activation [3] 3.7% and 3.8% | max response [11] -7.92% and -2.55% | Potency [4] | outcome [5] | Potency [12] | max response [6] -7.64% and 3.66% | max response [7] -6.72% and -9.32% | Potency [8] | max response [9] -5.92% and 1.25% | outcome [10]

C=CCCC
inactive: Potency [1] | Potency [2] | max response [11] -5.85% | Potency [4] | outcome [5] | max response [6] 3.55% | max response [7] -5.1% | Potency [8] | max response [9] 2.44% | outcome [10]

CC(N)CN (stereo unspecified)
inactive: Potency [2] | Potency [13] | activation [3] -0.27% | max response [11] -3.51% | outcome [5] | Potency [12] | max response [6] 0.44% | max response [7] -8.09% | Potency [8] | max response [9] 5.77% | outcome [10]

O=C(O)c1ccc(Cl)cc1Cl
inactive: Potency [1] | Potency [2] | activation [3] -0.705% | max response [11] -5.53% | Potency [4] | outcome [5] | Potency [12] | max response [6] -0.648% | max response [7] 4.16% | Potency [8] | max response [9] 4.22% | outcome [10]

Cc1cccc2cccnc12
inactive: Potency [1] | Potency [2] | activation [3] -0.26% | max response [11] 3.59% | Potency [4] | outcome [5] | Potency [12] | max response [6] -7.04% | max response [7] -0.0071% | Potency [8] | max response [9] -0.272% | outcome [10]

Cc1cccc(C)c1[N+](=O)[O-]
inactive: Potency [1] | Potency [2] | activation [3] -1.35% and 15.8% | max response [11] 0.937% and 0.387% | Potency [4] | outcome [5] | Potency [12] | max response [6] -4.95% and -2.18% | max response [7] -0.503% and 0.264% | Potency [8] | max response [9] 1.64% and 13.2% | outcome [10]

CCOC(=O)OCC
inactive: Potency [2] | Potency [13] | activation [3] 0.303% | max response [11] 3.76% | outcome [5] | Potency [12] | max response [6] 2.96% | max response [7] 1.3% | Potency [8] | max response [9] -3.24% | outcome [10]

Cc1c(N)cccc1[N+](=O)[O-]
inactive: Potency [1] | Potency [2] | activation [3] -0.541% | max response [11] -5.39% | Potency [4] | outcome [5] | Potency [12] | max response [6] 12.6% | max response [7] 11.6% | Potency [8] | max response [9] -0.458% | outcome [10]
